# High-throughput results from PubChem BioAssay.
# KCNH2 3.1 block: KCNH2 3.1 (human) potassium channel inhibition | U2OS KCNH2 3.1, thallium flux FluxOr; stronger effect = lower value | activity change, % (tested at about 1.8 µM) | 0.95% of 340,000 active | AID 720553;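 active = maximum activity change below -70%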;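 also: thallium influx rate constant from kinetic fluorescence after stimulation buffer; % is scaled to controls: 0 for no effect and ±100 for the full control effect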
#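 Normalized rate constant (relative to positive and negative DMSO controls) derived from a 2 min kinetic fluorescence read after stimulation; U2OS cells expressing the 3.1 isoform via virus at 1.77 x 10^8 /mL.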
# KCNH2 WT inh: KCNH2 (human, wildtype) channel inhibition; 0.37% of 340,000 active; U2OS, BacMam KCNH2, thallium flux FluxOr; stronger effect = lower value; activity change, % at 1.84 µM; Q12809;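 active = maximum activity change below -70%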; also: % is scaled to controls: 0 for no effect and ±100 for the full control effect
# Target sequence (Q12809 whole entry, looked up): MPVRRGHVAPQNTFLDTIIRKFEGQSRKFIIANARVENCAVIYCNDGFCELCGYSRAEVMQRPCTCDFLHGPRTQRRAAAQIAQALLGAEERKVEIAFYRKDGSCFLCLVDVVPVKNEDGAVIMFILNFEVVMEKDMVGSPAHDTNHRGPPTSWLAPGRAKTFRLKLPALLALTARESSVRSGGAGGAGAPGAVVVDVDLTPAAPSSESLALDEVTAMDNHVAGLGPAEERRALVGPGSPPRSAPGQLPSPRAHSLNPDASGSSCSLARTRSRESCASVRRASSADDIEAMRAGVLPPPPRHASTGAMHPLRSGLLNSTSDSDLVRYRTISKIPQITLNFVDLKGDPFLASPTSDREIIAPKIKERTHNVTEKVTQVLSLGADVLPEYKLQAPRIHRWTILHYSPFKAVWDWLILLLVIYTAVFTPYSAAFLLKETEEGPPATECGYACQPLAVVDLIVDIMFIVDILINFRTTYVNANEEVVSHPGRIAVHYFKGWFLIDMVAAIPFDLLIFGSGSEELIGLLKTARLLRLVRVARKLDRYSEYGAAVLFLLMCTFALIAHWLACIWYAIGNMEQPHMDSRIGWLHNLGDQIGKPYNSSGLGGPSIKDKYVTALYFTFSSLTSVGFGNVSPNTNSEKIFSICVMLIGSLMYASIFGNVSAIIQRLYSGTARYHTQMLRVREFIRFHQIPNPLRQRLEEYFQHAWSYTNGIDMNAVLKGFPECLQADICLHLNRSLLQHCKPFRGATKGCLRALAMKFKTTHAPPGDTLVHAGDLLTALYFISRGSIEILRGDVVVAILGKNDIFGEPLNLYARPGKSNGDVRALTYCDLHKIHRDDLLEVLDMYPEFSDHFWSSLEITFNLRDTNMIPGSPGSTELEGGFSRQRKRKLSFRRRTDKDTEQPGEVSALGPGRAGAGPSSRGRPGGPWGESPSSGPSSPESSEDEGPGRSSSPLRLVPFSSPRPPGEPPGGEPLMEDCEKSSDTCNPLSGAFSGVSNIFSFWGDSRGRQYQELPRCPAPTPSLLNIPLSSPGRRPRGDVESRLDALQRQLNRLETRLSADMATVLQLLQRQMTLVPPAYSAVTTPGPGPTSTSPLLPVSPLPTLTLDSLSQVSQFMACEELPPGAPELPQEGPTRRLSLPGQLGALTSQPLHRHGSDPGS
#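 U2OS cells were transduced with wild-type KCNH2 virus (2.03 x 10^8 / mL) for 4 h at room temperature, then cultured overnight at 37 C. Thallium flux was read with FluxOr dye. Rate constants were normalized to DMSO controls.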
# TRHR enhancer: allosteric enhancers of human TRH receptor; P34981; TRHR cells, fluo-8 calcium fluorescence, EC20 TRH enhancement; enhancement, % at 2 µM; 0.66% of 360,000 active; in the data active = enhancement above about 30%; also: 0% is about no effect
#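 Enhancer read-out: after compound pinning and an initial kinetic agonist-mode read, an EC20 of TRH (10 nM final) was injected and fluo-8 calcium signal (Ex 480/Em 530) followed at 1 s/cycle for 100 cycles in TRHR-expressing cells.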
# TRPML1 blocker: human mucolipin-1 channel inhibition; Q9GZU1; TRPML1-inducible cells, Ca2+ dye fluorescence, FDSS; stronger effect = lower value; inhibition of EC80 agonist-evoked calcium signal; activity change, negative = inhibition, % (concentration not given with the values); 0.02% of 390,000 active; AID 624415; in the data active = activity change below about -50%;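 also: stimulus is agonist 54-4 at its EC80 concentration; % is scaled to controls: 0 for no effect and ±100 for the full control effect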
#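 TRPML1-DL cells, Tet-induced overnight (~16 h, 37 °C) at 1,500 cells/well, were loaded with Ca8 no-wash dye plus quencher for 45-90 min at room temperature. Compounds were pinned during FDSS kinetic reading; agonist 54-4 at EC80 (4 uM final) then added.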
# TRHR agonist: TRH receptor (human) agonism; 0.18% of 360,000 active; activation, % at 2 µM; P34981; TRHR cells, calcium flux fluo-8, FDSS agonist mode; in the data active = activation above about 30%; also: 0% is about no effect
#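 Agonist-mode FDSS calcium read (Ex 480/Em 530, 1 s cycles) in 1536-well TRHR cells with fluo-8 dye, after 10-cycle baseline and 23 nL compound addition; TRH at EC20 (10 nM final) added afterwards for the enhancer phase.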
# TRPML1 ag: human mucolipin-1 channel agonism | TRPML1-expressing cells, Ca2+ dye fluorescence, FDSS | activation, % (concentration not given with the values) | 0.12% of 410,000 active; in the data active = activation above about 50%; also: 0% is about no effect
#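 Tet-induced TRPML1-DL cells, 1,500 per well, cultured overnight, were loaded with a no-wash Ca2+ dye for 45–90 min. Calcium fluorescence was recorded on the FDSS for 110 s after compound addition, before the EC80 agonist (4 uM 54-4) was added.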
# Active calls of the source: *; ? = inconclusive; . = no result given. Shown are actives, neighbours in structure and some others; about 1.7% of the full set was active somewhere.
SMILES,KCNH2 3.1 block,KCNH2 WT inh,TRHR enhancer,TRPML1 blocker,TRHR agonist,TRPML1 ag
OC(CN1C2=NCCCN2c2ccccc21)c1ccc(Cl)cc1 (centres undefined),-74.4*,-0.3,12.2,14.5,0.3,0.3
COc1ccc(C)cc1S(=O)(=O)N1CCN(C/C=C/c2ccccc2)CC1,-9.1,4.7,8.7,2.0,0.0,-0.8
COc1ccc(CCCNC(=O)C2CCC(=O)N(CC3CCCCC3)C2)cc1 (centres undefined),-168.4*,-173.3*,-1.3,80.6,-1.5,0.6
C=CCOC(/C=C/c1ccccc1)C[Si](C)(C)C (centres undefined),.,.,.,2.0,.,0.7
COc1ccc(NC(=O)Cn2c(=O)n(Cc3ccccc3)c(=O)c3sc4ccccc4c32)cc1,.,.,35.5*,-0.4,0.8,-0.2
CC(=O)Nc1ccc(CN2CCCCCC2)cc1,-9.1,1.6,7.6,15.3,-0.3,0.5
Cc1ccc2cc(CN(C)S(C)(=O)=O)c(=O)[nH]c2c1,3.1,-2.0,-0.5,1.1,-0.1,0.7
COc1cccc(C(c2nnnn2CCc2ccccc2)N2CCN(c3ccccc3)CC2)c1OC (centres undefined),-10.7,3.1,-2.7,-9.1,0.4,87.7*
CCCC(=O)NC(c1ccccc1)c1ccc2cccnc2c1O (centres undefined),-4.4,-261.9*,2.1,-4.6,0.4,1.7
Cn1nnnc1SCc1cccc(CSc2nnnn2C)n1,6.3,-5.8,-3.1,0.9,0.6,-0.3
Cc1cccc(NC(=S)N(CCN2CCOCC2)Cc2cc3cc4c(cc3[nH]c2=O)OCCO4)c1,-3.7,-1.1,33.9*,-4.0,-0.8,1.9
CCC/C(=N\NC(=O)c1csc(C)c1C)c1cccs1,-9.4,-17.3,35.3*,-13.2,-0.5,0.9
CSc1ccccc1NC(=O)CN(C1CCCCC1)S(C)(=O)=O,.,-2.0,-11.8,-9.7,-0.4,0.1
CC(NC(=O)c1noc2c1CCCCC2)c1ccccc1 (centres undefined),10.9,4.0,30.5*,25.6,1.8,-1.5
Cc1ccccc1CN1[C@H]2CCCC[C@@H]2OCCS1(=O)=O,.,.,.,.,.,-1.0
O=C(Cc1ccc(F)cc1)NCCc1ccccc1,?,-5.0,10.3,14.3,-0.9,-0.3
O=C(/C=C/c1ccc(F)cc1)NNC(=O)CCN1CCN(Cc2ccccc2)CC1,-104.7*,21.4,-5.8,-5.3,-0.4,0.7
COc1ccc(-c2cc(C(=O)Nc3ccc(S(=O)(=O)Nc4onc(C)c4C)cc3)c3ccccc3n2)cc1OC,-81.2*,42.2,-2.3,0.2,1.2,0.7
CC(C)N1CCc2c(sc(NC(=O)c3ccc(S(=O)(=O)N(C)C4CCCCC4)cc3)c2C(N)=O)C1,.,.,0.2,-17.2,22.9,2.5
CCc1ccccc1NC(=O)N1CC(C)Sc2ccccc21 (centres undefined),.,.,0.1,5.9,-0.6,0.5
COc1ccc(-c2c(-c3ccsc3)oc(=O)c3cc(OC)c(OC)cc23)cc1,20.1,-8.2,-4.3,3.8,-0.3,2.1
COc1ccccc1OCCN(C#N)c1nc(N(C)C)nc(N(C)C)n1,-84.4*,1.3,0.1,-14.8,-0.4,0.9
COc1cccc(C(=O)NC2CC3CCCC(C2)N3Cc2ccc(F)cc2)c1 (centres undefined),-24.8,30.3,.,-11.8,.,0.2
CN(C)CC1(C)Cc2ccsc2C1O (centres undefined),-5.8,-2.8,.,8.1,.,-0.5
COc1ccc(/C=C/C2=CCN(Cc3ccc(OC)cc3)CC2)cc1,-78.8*,-33.4,0.8,9.7,1.9,0.3
C=CCN1N=C(/C=C/c2ccc(OC)cc2)CCC1=O,11.5,-11.1,0.4,-12.4,0.4,-0.5
CN1CCN(c2ccc(NC(=O)COc3cccc4ccccc34)cc2)CC1,-34.6,-0.9,4.1,-14.1,2.0,-0.2
COc1ccc(-c2cc(C(=O)N3CCN(c4ncccn4)CC3)c3ccccc3n2)cc1OC,-142.4*,15.6,6.5,82.9,-0.1,1.1
Cc1cccc(-n2cc(-c3ccc([N+](=O)[O-])cc3)[nH]c2=S)c1,?,-70.3*,1.6,-4.8,1.3,0.7
COc1ccc(-n2nc3c(c2NC(=O)C(=O)N2CCN(C)CC2)CSC3)cc1,.,.,43.2*,8.0,0.2,0.8
